Measured values: PubChem BioAssay (NCATS)
Inconclusive results are not listed. Active and inactive are the calls of the source. Calls follow the shape of the dose curve; as a rule, active = well fitted curve in the direction sought with a large enough effect; inconclusive = small, poorly fitted or top-dose-only effect, or another doubt; inactive = no such curve, though single readings can be large; an effect the other way counts as inactive or inconclusive.

Legend:
[1] = qHTS of pediatric cancer cell lines to identify multiple opportunities for drug repurposing: Primary screen for BT-37 cells (AID 1347094); also: potency is read from the fitted curve at half-maximal effect
Summary of the method: (§1)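 Primary screen of approved and investigational compounds on cells in growth media at 37 degrees C, 5% CO2. MIPE set at 11-point and NPC set at 8-point dilutions; viability scored by ATP-based luminescence at 48 hours.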

[2] = qHTS of pediatric cancer cell lines to identify multiple opportunities for drug repurposing: Primary screen for NB-EBc1 cells (AID 1347095); also: potency is read from the fitted curve at half-maximal effect
Summary of the method: as §1

[3] = qHTS of pediatric cancer cell lines to identify multiple opportunities for drug repurposing: Primary screen for Saos-2 cells (AID 1347097); also: nearly all actives have a fitted effect of over 40% in size; also: potency is read from the fitted curve at half-maximal effect
Summary of the method: as §1

[4] = qHTS of pediatric cancer cell lines to identify multiple opportunities for drug repurposing: Primary screen for NB1643 cells (AID 1347099); also: nearly all actives have a fitted effect of over 50% in size; also: potency is read from the fitted curve at half-maximal effect
Summary of the method: as §1

[5] = qHTS of pediatric cancer cell lines to identify multiple opportunities for drug repurposing: Primary screen for LAN-5 cells (AID 1347100); also: potency is read from the fitted curve at half-maximal effect
Summary of the method: (§2)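 Viability after 48 h compound treatment at 37C, 500-1,000 cells/well, read as ATP luminescence with CellTiter-Glo. Primary screens used 11-point (MIPE, 0.78 nM-46 µM) or 8-point (NPC, 0.59 nM-46 µM) final concentrations; follow-up screens used 11-point dilutions.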

[6] = qHTS of pediatric cancer cell lines to identify multiple opportunities for drug repurposing: Primary screen for BT-12 cells (AID 1347101); also: nearly all actives have a fitted effect of over 25% in size; also: potency is read from the fitted curve at half-maximal effect
Summary of the method: (§3)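 Cells (500-1,000/well) rested 5 h, then received compounds for 48 h; metabolically active cells were measured by CellTiter-Glo luminescence. Final concentrations spanned up to 46 µM (MIPE, 11-point) or 0.59 nM-46 µM (NPC, 8-point) in primary screens, 11-point in follow-ups.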

[7] = qHTS of pediatric cancer cell lines to identify multiple opportunities for drug repurposing: Primary screen for OHS-50 cells (AID 1347103); also: nearly all actives have a fitted effect of over 40% in size; also: potency is read from the fitted curve at half-maximal effect
Summary of the method: as §3

[8] = qHTS of pediatric cancer cell lines to identify multiple opportunities for drug repurposing: Primary screen for Rh30 cells (AID 1347107); also: nearly all actives have a fitted effect of over 75% in size; also: potency is read from the fitted curve at half-maximal effect
Summary of the method: as §2

[9] = qHTS of pediatric cancer cell lines to identify multiple opportunities for drug repurposing: Confirmatory screen for SK-N-MC cells (AID 1347111);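 also: potency is read from the fitted curve at half-maximal effect; cells exposed to compound for 48 h before the readout; nearly all actives have a fitted effect of over 70% in size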
Summary of the method: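 SK-N-MC cells at 500-1,000 cells/well in growth media were pre-incubated 5 h, then exposed to compounds at 11-point dilutions for 48 h at 37 degrees C, 5% CO2. Viability was read as CellTiter-Glo luminescence.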

[10] = qHTS of pediatric cancer cell lines to identify multiple opportunities for drug repurposing: Confirmatory screen for BT-12 cells (AID 1347112); also: nearly all actives have a fitted effect of over 55% in size; also: potency is read from the fitted curve at half-maximal effect
Summary of the method: as §2

[11] = qHTS of pediatric cancer cell lines to identify multiple opportunities for drug repurposing: Primary screen for Rh18 cells (AID 1347102); also: nearly all actives have a fitted effect of over 65% in size; also: potency is read from the fitted curve at half-maximal effect
Summary of the method: as §2

[12] = qHTS of pediatric cancer cell lines to identify multiple opportunities for drug repurposing: Primary screen for RD cells (AID 1347104); also: nearly all actives have a fitted effect of over 55% in size; also: potency is read from the fitted curve at half-maximal effect
Summary of the method: as §1

[13] = qHTS of pediatric cancer cell lines to identify multiple opportunities for drug repurposing: Primary screen for MG 63 (6-TG R) cells (AID 1347105); also: nearly all actives have a fitted effect of over 50% in size; also: potency is read from the fitted curve at half-maximal effect
Summary of the method: as §1

[14] = qHTS of pediatric cancer cell lines to identify multiple opportunities for drug repurposing: Primary screen for control Hh wild type fibroblast cells (AID 1347106);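 also: series mostly up to about 46 µM; a drop in luminescence marks cytotoxicity and a rise apparent proliferation; nearly all actives have a fitted effect of over 55% in size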
Summary of the method: as §2

[15] = qHTS of pediatric cancer cell lines to identify multiple opportunities for drug repurposing: Primary screen for Rh41 cells (AID 1347108); also: nearly all actives have a fitted effect of over 70% in size; also: potency is read from the fitted curve at half-maximal effect
Summary of the method: as §1

[16] = qHTS of pediatric cancer cell lines to identify multiple opportunities for drug repurposing: Confirmatory screen for NB1643 cells (AID 1347109); also: nearly all actives have a fitted effect of over 45% in size; also: potency is read from the fitted curve at half-maximal effect
Summary of the method: as §2

[17] = qHTS of pediatric cancer cell lines to identify multiple opportunities for drug repurposing: Confirmatory screen for A673 cells (AID 1347110); also: potency is read from the fitted curve at half-maximal effect; nearly all actives have a fitted effect of over 65% in size
Summary of the method: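 Cells plated at 500-1,000/well were treated five hours later with multi-point dilutions up to 46 µM final. After two days, CellTiter-Glo was added and luminescence read.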

[18] = qHTS of pediatric cancer cell lines to identify multiple opportunities for drug repurposing: Confirmatory screen for LAN-5 cells (AID 1347113); also: nearly all actives have a fitted effect of over 65% in size; also: potency is read from the fitted curve at half-maximal effect
Summary of the method: as §2

[19] = qHTS of pediatric cancer cell lines to identify multiple opportunities for drug repurposing: Primary screen for SK-N-SH cells (AID 1347098); also: nearly all actives have a fitted effect of over 65% in size; also: potency is read from the fitted curve at half-maximal effect
Summary of the method: as §3

Measured: Potency

N#Cc1c(NC(=O)c2cccc3ccccc23)sc2c1CCCC2
active: [1] 1090 nM | [2] 332 nM | [3] 132 nM | [4] 4690 nM | [5] 148 nM | [6] 1090 nM | [7] 485 nM | [9] 369 nM | [10] 2330 nM
inactive: [8]

C=C1C[C@@]2(O)O[C@@]3(C[C@H]2C(C)C)[C@H](C)CC[C@H]13
not listed: [5] | [9] | [10] | [16] | [17] | [18] | [19]
inactive: all other assays above

CON=C(C(=O)N[C@@H]1C(=O)N2C(C(=O)O)=C(Cn3ccc(=N)n3CCO)CS[C@H]12)c1csc(N)n1
not listed: [4] | [8] | [9] | [10] | [16] | [17] | [18] | [19]
inactive: all other assays above

NC(=O)N1CCC(CC(=O)N2CCC([C@H]3c4ncc(Br)cc4CCc4cc(Cl)cc(Br)c43)CC2)CC1
active: [1] 19300 nM | [2] 13200 nM | [3] 18700 nM | [4] 14800 nM | [5] 7430 nM | [6] 21700 nM | [7] 8630 nM | [12] 20900 nM | [13] 18700 nM | [15] 5900 nM
inactive: [14]

CC(=O)ON=C1C(c2c(O)[nH]c3cc(Br)ccc23)=Nc2ccccc21
inactive: [14]
active: [1] 6110 nM | [2] 5260 nM | [3] 11800 nM | [4] 16600 nM | [6] 19300 nM | [12] 6620 nM | [16] 16500 nM | [17] 7370 nM | [9] 8270 nM | [10] 18500 nM | [18] 14700 nM

N#CNC(=NCCCCCCOc1ccc(Cl)cc1)Nc1ccncc1
inactive: [14]
active: [1] 3.9 nM | [2] 1 nM | [19] 60.7 nM | [4] 7.4 nM | [5] 1 nM | [6] 544 nM | [11] 18.7 nM | [7] 21700 nM | [12] 5.9 nM | [13] 14800 nM | [8] 5.9 nM | [15] 5.9 nM | [16] 14.7 nM | [9] 14.7 nM | [18] 11.7 nM

CCc1nc(-c2cccc(C)c2)c(-c2ccnc(NC(=O)c3ccccc3)c2)s1
inactive: [14]
active: [1] 27300 nM | [2] 20900 nM | [3] 16600 nM

Cc1ncc(-c2ccnc(Nc3ccc(S(C)(=O)=O)cc3)n2)n1C(C)C
inactive: [14] | [8]
active: [1] 6110 nM | [2] 2350 nM | [3] 3720 nM | [6] 3850 nM | [7] 3850 nM | [12] 6620 nM | [15] 5900 nM

C=CC[C@@H]1C=C(C)C[C@H](C)C[C@H](OC)[C@H]2O[C@@](O)(C(=O)C(=O)N3CCCC[C@H]3C(=O)O[C@H](C(C)=C[C@@H]3CC[C@H](O)[C@H](OC)C3)[C@@H](C)[C@@H](O)CC1=O)[C@@H](C)C[C@@H]2OC
inactive: [2] | [14] | [8]
active: [1] 1720 nM | [3] 1870 nM | [19] 6070 nM | [7] 6110 nM

CCNC(=O)Nc1ccc(-c2nc3c(c(N4CCOC[C@H]4C)n2)CCN(C2COC2)C3)cc1
active: [1] 1720 nM | [2] 1180 nM | [3] 4690 nM | [7] 485 nM | [12] 1050 nM | [13] 743 nM | [15] 1480 nM

CCCCOc1ccc(C(=O)Nc2ccc(F)cc2F)cc1
not listed: [4] | [9] | [10] | [16] | [17] | [18] | [19]
inactive: all other assays above

Cn1cc(-c2ccc3ncc(Cc4ccc5ncccc5c4)n3n2)cn1
not listed: [3] | [7] | [9] | [10] | [15] | [16] | [17] | [18]
inactive: all other assays above

Oc1ccc(-c2ccc(-c3cc(Nc4cccc(CNC5CC5)c4)n[nH]3)cc2)c(O)c1
active: [1] 5440 nM | [2] 2960 nM | [3] 5900 nM | [6] 7690 nM | [7] 1090 nM | [12] 10500 nM | [17] 2330 nM | [9] 827 nM | [18] 2330 nM
inactive: [4] | [14]

CC[C@]12C=CCN3CC[C@@]4(c5cc([C@@]6(C(=O)OC)C[C@H]7C[C@@H](C(C)(F)F)CN(Cc8c6[nH]c6ccccc86)C7)c(OC)cc5N(C)[C@H]4[C@@](O)(C(=O)OC)[C@H]1OC(C)=O)[C@@H]32
active: [1] 27.3 nM | [2] 11.8 nM | [3] 8.3 nM | [5] 5.3 nM | [6] 34.3 nM | [7] 19.3 nM | [12] 5.9 nM | [9] 9270 nM
inactive: [8] | [16] | [10] | [18]

CCOc1cc2ncc(C#N)c(Nc3ccc(OCc4ccccn4)c(Cl)c3)c2cc1NC(=O)C=CCN(C)C
active: [1] 1090 nM | [2] 332 nM | [3] 1180 nM | [4] 590 nM | [6] 1930 nM | [12] 418 nM | [17] 10400 nM | [9] 10400 nM
